Here are results for 33 molecules from PubChem BioAssay (NCI).

About 83,000 compounds went through this panel and 20% of them were active in at least one assay; those are over-represented in the sample as a whole.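 96-well plates, one dose, 48 hours. Percent growth reported; active if below 10.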 Active and inactive are the calls of the source.

The first assay concerns SK-MEL-5 melanoma. In words: NCI-60 one-dose screen, 48 h (100 = growth as untreated, 0 = no growth, -100 = all killed). To be noted: 10 µM unless noted.
On to `O=C1c2ccccc2NC(c2cn(-c3ccccc3)nc2-c2cccs2)N1Cc1ccccc1` (stereo not drawn), for which the growth is 80.9% (inactive). Same read-out and setting: the same measure for `COC(=O)[C@]12CC[C@@H](C)[C@H](C)[C@@H]1C1=CC[C@@H]3[C@@]4(C)C[C@@H](O)[C@H](O)[C@@](C)(CO)C4=CC[C@@]3(C)[C@]1(C)CC2`: -98.6% (active). Same read-out and setting: the same measure for `Cn1c(=O)c2c(nc(Br)n2CC(=O)Nc2ccc(F)cc2)n(C)c1=O`: 104% (inactive). Consider `CCN(CC)CCCCCCNc1ccnc2cc(Cl)ccc12`, for which the growth is 80.8% (inactive). Same read-out and setting: the same measure for `C#CCC(C)(O)/C=C/C1=C(C)CCCC1(C)C` (stereo not drawn): 98.4% (inactive).

A further assay concerns LOX IMVI melanoma. The description is as above. To be noted: 10 µM unless noted.
Turning to `CC(C)(C)c1ccc(OCCCCCCCN2CCNCC2)cc1`, the growth is -77.8% (active). As for `O=Cc1nc2ccccc2[nH]1`, the growth is 91.2% (inactive). Take `C[C@]12CC[C@@H]3c4ccc(O)cc4CC[C@H]3[C@@H]1C[C@H](O)[C@@H]2O`: the growth is 92.4% (inactive).

As for `Cn1c(=O)c2c(ncn2CCC(=O)Nc2ccc(F)cc2)n(C)c1=O`, the growth was 97.9% (inactive). Still for that read-out and setting: the same measure for `CN(C)CCCCC(C(=O)CBr)(c1ccccc1)c1ccccc1`: -39% (active).

Consider `C[C@@H]1CCCCCCCCC[C@H](O)C(=O)C[C@@H](SC[C@@H](O)C(=O)O)C(=O)O1`, for which the growth is 71.8% (inactive).

As to `O=C(N/N=C/c1ccccc1SSc1ccccc1/C=N/NC(=O)c1ccccc1)c1ccccc1`, the growth was 11.1% (inactive). Same read-out and setting: the same measure for `CC/C=C\C[C@H]1CC=C2C(=O)C=C[C@@H]2CC=CCCCC(=O)O[C@@H](CCCCC)CC=C2C(=O)C=C[C@@H]2CC=CCCCC(=O)O[C@@H](CCCCC)CC=C2C(=O)C=C[C@@H]2CC=CCCCC(=O)O[C@@H](CCCCC)CC=C2C(=O)C=C[C@@H]2CC=CCCCC(=O)O1`: -75.8% [7.9 µM] (active); for `COc1ccc(NC(=S)N/N=C/c2ccccc2SSCCC(=O)OC[C@H]2O[C@H](O)[C@H](O)[C@@H](O)[C@@H]2O)cc1`: 59.6% (inactive). On to `Fc1ccc(Nc2nnc(-c3ccc(Cl)cc3)o2)cc1`, for which the growth was 108% (inactive). The same measure, in the same setting: the same measure for `COC(=O)[C@]12CC[C@@H](C)[C@H](C)[C@@H]1C1=CC[C@@H]3[C@@](C)(CC#N)C4=C(C[C@@]3(C)[C@]1(C)CC2)OC[C@]4(C)C=O`: -99% (active); for `COc1ccc(/C=C/C(=O)NCC(C)O)cc1` (stereo not drawn): 97.2% (inactive). The same measure, in the same setting: the same measure for `COc1cnc2c(c1)C(=O)c1c-2n(CCCNC(C)C)c(=O)c2cc([N+](=O)[O-])ccc12`: -86.9% (active); for `Cn1cc(-c2csc(-c3cn(CCNC(=O)OC(C)(C)C)c4ccc(F)cc34)n2)c2cccnc21`: 71.9% (inactive). For the molecule `NCCn1cc(-c2nc(-c3c[nH]c4ncccc34)cs2)c2cc(F)ccc21`, the growth was 81.7% (inactive). On to `Cc1cc(N2CCCCC2)nc(N(CCNc2ccnc3cc(Cl)ccc23)Cc2ccco2)n1`, for which the growth was -12.6% (active).

On to `Fc1ccc(Nc2nc(Nc3ccc(-c4nc5ccccc5[nH]4)cc3)nc(N3CCCC3)n2)cc1`, for which the growth is 3.18% (active).

For `Brc1ccc2c(c1)c(-c1nc(-c3c[nH]c4ncccc34)cs1)cn2CCCN1CCCCC1`, the growth is -93.5% (active). Turning to `O=C1CNCCN1`, the growth was 98.5% (inactive). With `COC(=O)[C@]12CC[C@@H](C)[C@H](C)[C@@H]1C1=CC[C@@H]3[C@@]4(C)CC(=O)[C@H](OC(=O)c5ccco5)[C@@]5(C)COC(=C45)C[C@@]3(C)[C@]1(C)CC2`, the growth was 6.2% (active). As for `NCCn1cc(-c2nc(-c3c[nH]c4ncccc34)cs2)c2cc(Br)ccc21`, the growth was 82.6% (inactive).

`Cc1cc(N2CCCCC2)nc(N(CCCNc2ccnc3cc(Cl)ccc23)Cc2ccco2)n1`: the growth was -34.7% (active). Take `CCCCC[C@H]1CC=C2C(=O)C=C[C@@H]2CC=CCCCC(=O)O[C@@H](CCCCC)CC=C2C(=O)C=C[C@@H]2CC=CCCCC(=O)O[C@@H](CCCCC)CC=C2C(=O)C=C[C@@H]2CC=CCCCC(=O)O1`: the growth was -87.5% [8.75 µM] (active).

In the case of `CCC(CC)C(=O)OC(C)COc1ccc(C(C)(C)C)cc1` (stereo not drawn), the growth is 106% (inactive). As to `CC/C(=N/NC(N)=O)c1ccccc1`, the growth is 99% (inactive).

As to `N#CC1=C(N)Oc2c(sc3c(F)cccc23)C1c1ccc(Cl)cc1` (stereo not drawn), the growth is 30.3% (inactive). Still for that read-out and setting: the same measure for `CCCCC[C@H]1C/C=C2/C(=O)C(Cl)=C[C@@H]2C/C=C\CCCC(=O)O[C@@H](CCCCC)C/C=C2/C(=O)C(Cl)=C[C@@H]2C/C=C\CCCC(=O)O1`: -74.7% (active); for `c1ccc(-c2nc(Nc3ccc(-c4nc5ccccc5[nH]4)cc3)nc(N3CCOCC3)n2)cc1`: -89% (active).
